Source: PubChem BioAssay (NCATS)
Results filed as inconclusive are left out. A call without a number means that no potency is given here. Calls of active or inactive are those of the source. Calls follow the shape of the dose curve; as a rule, active = well fitted inhibition curve with a large enough effect; inconclusive = small, poorly fitted or top-dose-only effect; inactive = flat fitted curve, though single readings scatter.

Biological target: Voltage-gated inwardly rectifying potassium channel KCNH2 (Homo sapiens) (UniProt Q12809)
Experiment: qHTS Assay for Small Molecule Inhibitors of the Human hERG Channel Activity (AID 588834);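 also: top concentration of the series differs between compounds; lower thallium flux fluorescence means stronger hERG block; nearly all actives have a fitted effect of over 50% in size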
Conditions: U2OS BacMam hERG, FluxOR thallium flux fluorescence; series mostly up to 92.2 µM
Text: NIH Chemical Genomics Center [NCGC]
National Institutes of Environmental Health Sciences [NIEHS]
National Toxicology Program [NTP]
We have developed a 1536-well cell-based assay for quantitative high throughput screening (qHTS) to determine in vitro hERG channel blockage as a measure of cardio toxicity with small molecules. This particular assay uses the U2OS cell line which is derived from human osteosarcoma.
NCGC Assay Protocol Summary:
HERG assay (FluxORTM thallium flux assay) was initially developed by Invitrogen/Molecular Probes, and then miniaturized into 1536-well plate in a homogeneous format by NCGC. This assay measures the activity of potassium channel using thallium dye (FluxOR) flux as surrogate measurement for potassium into the cells with a FDSS-7000 kinetic plate reader (Hamamatsu Corp., Hamamatsu City, Japan). The hERG ion channel is transduced into mammalian cells (U2OS) using a baculovirus (Bacmam) construct harboring the hERG K+ ion channel. So far we screened LOPAC1280 library (Sigma), the NTP collection of 1408 compounds, and the NCGC Pharmaceutical Collection (NPC), in which many well defined HERG blockers are present. The rank order potencies of many of these compounds are similar to that of other HERG assays (membrane potential, Rb+ flux, patch clamp, etc). This quick and homogeneous assay is also found to be sensitive, specific, and robust.
Using the FluxORTM thallium flux assay, the activity of potassium channel using thallium dye (FluxOR) flux as surrogate measurement for potassium into the cells was measured in the U2OS cell line transduced with hERG K+ ion channel using a baculovirus (Bacmam) using Opti-MEM medium (Invitrogen) containing 2% fetal calf serum (FCS, HyCone) following loading buffer addition, compound treatment for around 10 minutes and finally adding stimulation buffer. The assay was performed in black clear Kalypsys 1536-well plates. In the screen, Astemizole was used as positive controls. Library compounds were measured for their ability to cause hERG channel blockage in the cell line, as reflected by a decrease in fluorescence intensity, in a concentration-dependent manner. […] AC50 values were determined from concentration-response data modeled with the standard Hill equation.
qHTS protocol for hERG-U2OS cellular assay
[Step] [Parameter] [Value] [Description]
1. Day 1: Replace medium in 70-80% confluent T225 flask with 2.5 mL of hERG-BacMam virus plus 12.5 mL of phosphate buffered saline (PBS) (corresponding roughly to a multiplicity of infection ratio of 100 virus particles/cell)
2. Incubation: 4 hrs @ room Temperature in Dark
3. Reagent; Remove virus; wash once with 25 ml DPBS
4. Reagent; 35 ml culture medium
5. Incubation; 37 °C overnight
6. Day2: Reagent; 3 uL; 2000 U2OS cells/well
7. Time; 4 hr; 37 °C incubation
8. Loading buffer; 1 uL; 0.7X;
9. Incubation: 1hr @ RT in Dark.
12. Time; 10min; 37 °C incubation
13. Read fluorescence Intensity on FDSS for 10 Sec with 1 sec interval
14. Reagent; 1 uL; stimulation buffer
15. Read fluorescence Intensity on FDSS for 2 min with 1 sec interval
16. Detection; Fluorescence Intensity; FDSS

Chain of Voltage-gated inwardly rectifying potassium channel KCNH2 (Homo sapiens) (Q12809 whole entry, looked up): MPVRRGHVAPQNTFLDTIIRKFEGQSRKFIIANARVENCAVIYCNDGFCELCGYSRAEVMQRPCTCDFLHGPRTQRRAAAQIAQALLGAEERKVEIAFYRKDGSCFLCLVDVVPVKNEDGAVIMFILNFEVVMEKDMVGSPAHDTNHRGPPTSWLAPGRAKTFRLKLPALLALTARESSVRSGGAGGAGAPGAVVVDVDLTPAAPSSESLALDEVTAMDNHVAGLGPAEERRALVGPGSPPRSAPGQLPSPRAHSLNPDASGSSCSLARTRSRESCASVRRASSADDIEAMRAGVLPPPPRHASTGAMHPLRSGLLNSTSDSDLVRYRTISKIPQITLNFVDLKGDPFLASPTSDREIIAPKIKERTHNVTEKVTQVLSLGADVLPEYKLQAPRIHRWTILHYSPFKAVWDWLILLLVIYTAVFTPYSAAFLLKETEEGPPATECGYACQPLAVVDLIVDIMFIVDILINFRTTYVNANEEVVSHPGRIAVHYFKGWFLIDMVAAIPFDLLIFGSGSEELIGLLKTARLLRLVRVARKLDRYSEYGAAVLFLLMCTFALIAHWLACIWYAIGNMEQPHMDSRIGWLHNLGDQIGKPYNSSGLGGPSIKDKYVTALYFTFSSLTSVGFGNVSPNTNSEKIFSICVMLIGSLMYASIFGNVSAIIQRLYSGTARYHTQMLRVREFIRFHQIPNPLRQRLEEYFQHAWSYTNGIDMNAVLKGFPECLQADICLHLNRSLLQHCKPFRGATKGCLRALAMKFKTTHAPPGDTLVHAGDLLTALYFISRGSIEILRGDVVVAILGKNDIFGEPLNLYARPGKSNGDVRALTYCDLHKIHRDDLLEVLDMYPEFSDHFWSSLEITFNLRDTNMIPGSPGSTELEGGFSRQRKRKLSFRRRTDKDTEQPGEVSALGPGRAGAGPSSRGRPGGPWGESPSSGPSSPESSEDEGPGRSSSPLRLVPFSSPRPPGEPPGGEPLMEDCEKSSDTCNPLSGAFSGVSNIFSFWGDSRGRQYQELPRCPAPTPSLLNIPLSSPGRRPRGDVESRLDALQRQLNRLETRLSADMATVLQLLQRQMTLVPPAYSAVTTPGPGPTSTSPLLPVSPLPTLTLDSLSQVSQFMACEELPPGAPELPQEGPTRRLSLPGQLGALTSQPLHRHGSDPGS

Compound	Potency
c1ccc(Nc2ccccc2)cc1	inactive
CCCC(Cl)CCCC(Cl)CCC(Cl)CCC(Cl)CCC(Cl)CCCC(Cl)CCC (stereo not given)	inactive
Cc1c(N)cccc1[N+](=O)[O-]	inactive
O=C1NC(=O)c2cc([N+](=O)[O-])ccc21	inactive
O=C(Cl)c1ccccc1[N+](=O)[O-]	inactive
Nc1cc(Cl)c([N+](=O)[O-])cc1O	inactive
C=C(C)C(N)=O	inactive
Oc1c(Cl)ccc(Cl)c1Cl	inactive
O=C(O)c1ccccc1[N+](=O)[O-]	inactive
Oc1cccc(Nc2ccccc2)c1	inactive
CC/C=C/C#N	inactive
CNc1ccccc1	inactive
O=C(O[C@@H](C(=O)O)[C@@H](OC(=O)c1ccccc1)C(=O)O)c1ccccc1	inactive
C1CCOC1	inactive
NC=O	inactive
CC(C)N(C)C	inactive
CCCCC=O	inactive
CCCCOCCOCCOCCCC	inactive
Cc1ccc(C)cc1	inactive
C=CCCCCCCC=C	inactive

Compound	Potency
CCOc1cc(OCC)c(C(C)=O)cc1OCC	inactive
CCN(CC)c1cccc(O)c1	inactive
ON=C1CCCCC1	inactive
CCOc1ccccc1N	inactive
N#CCc1ccccc1[N+](=O)[O-]	inactive
C/C=C1\CC2C=CC1C2 (stereo not given)	inactive
CCCCC(CC)COC(=O)CCCCC(=O)OCC(CC)CCCC (stereo not given)	inactive
C1CCC2OC2C1 (stereo not given)	inactive
C=C(C)C(=O)OCC(C)C	inactive
CCCCOCCOCCSC#N	inactive
C=Cc1ccccc1C=C	inactive
CCNS(=O)(=O)c1ccc(C)cc1	inactive
CC(N)CN (stereo not given)	inactive
C=C(C)C(=O)OCC(C)O (stereo not given)	inactive
Nc1ccccc1[N+](=O)[O-]	inactive
Nc1c(Cl)cc(Cl)cc1Cl	inactive
S=C([S-])NCCNC(=S)[S-].[Zn+2]	inactive
O=C1CCC(=O)O1	inactive
CC(C)=CCl	inactive
FB(F)F	inactive
